Assay results as given in PubChem BioAssay AID1347417 (National Center for Advancing Translational Sciences (NCATS), 2020).
Several values for one entry are separate records, joined by “and”; a condition that tells them apart may be missing. Equal values may be shown once. Screen size: about 120,000 compounds; about 5,300 (4.4%) were called active. Entries that show only a call come without a potency. Roughly 22% stayed inconclusive and do not appear here. This is one part of a sample in which actives are shown more often than they occur. Calls come from the whole dose curve; as a rule, active = well fitted inhibition curve with a large enough effect; inconclusive = small, poorly fitted or top-dose-only effect; inactive = no such curve, though single readings can be large or run the other way. A structure can be active in one record and inactive in another.

Assay: qHTS Primary assay for Inhibitors of Plasmodium falciparum Dd2 growth in vitro; note: nearly all actives have a fitted effect of over 65% in size
Details: P. falciparum Dd2 growth, SYBR Green, 72 h; series mostly up to 28.9 µM
Method in brief: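 Readout: SYBR Green fluorescence, 485 nm excitation, 535 nm emission, after ~16 h lysis at 37C. Before that, Dd2-infected red cells (2.5% hematocrit) grew 72 h with compound, 29 uM top final concentration.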
Potency is the fitted concentration of half-maximal effect.

Compound | Potency | outcome
COc1cccc(C(=O)c2sc3nc(-c4ccccc4)cc(C(F)(F)F)c3c2N)c1 | inactive | 
COc1ccc([C@H]2C[C@@H](O)[C@@H](O)[C@@H]2NC(=O)c2ccccc2)cc1 | inactive | 
CCCNC(=O)C(NC(=O)c1ccc(OC)cc1)C1CCN(C(=O)c2ccc3c(c2)OCO3)CC1 (stereo unspecified) | inactive | 
FC(F)(F)c1cccc(-c2cc(C3=CCOCC3)c3cncn3c2)c1 | 14.1 µM (active) | 
CC(=O)Nc1ccc2nc(SCCOc3cc(C)cc(C)c3)sc2c1 | inactive | 
Cn1nnnc1SCCNCc1ccc(Cl)c(Cl)c1 | inactive | 
Cc1cccc(-n2ncc(C(=O)N3CCC(C)CC3)c2C2CCN(C(=O)OC(C)(C)C)CC2)c1 | inactive | 
CCOc1ccc(-n2nc3ccc(NC(=O)c4ccc(OC)c(Cl)c4)cc3n2)cc1 | inactive | 
O=C(c1ccc(F)cc1)N1CCC2(CN[S+](=O)([O-])c3ccccc3N2)C1 (stereo unspecified) | inactive | 
COc1ccc(CC(=O)N2CCC(Cc3nc(-c4ccccc4)no3)CC2)cc1OC | inactive | 
Cc1cc(NC(=O)c2ccc(Cn3ccn4nc5c(c4c3=O)CCCC5)cc2)ccc1F | inactive | 
COCCNC(=O)C1c2ccccc2C(=O)N(C2CCCC2)C12CCCCC2 (stereo unspecified) | inactive | 
CC1=C[C@@H](CNC(=O)COc2ccccc2)[C@H](C(C)C)C[C@H]1CC(=O)NCc1ccccn1 | inactive | 
O=C1CSC2(CCN(S(=O)(=O)c3ccc(F)cc3)CC2)N1Cc1ccco1 | inactive | 
O=c1cc(N2CCOCC2)cnn1Cc1cc(C(F)(F)F)ccc1F | inactive | 
O=C(NC1CCCCC1)N1C[C@@H]2C[C@H](C1)c1c(NS(=O)(=O)c3ccccc3)ccc(=O)n1C2 | inactive | 
Fc1ccc(-c2cc(NC3CCCC3)nc3[nH]ccc23)nc1 | inactive | 
CC(C)OC(=O)c1ccc(NC(=O)Cn2nc3c(cc2=O)CCCCC3)cc1 | inactive | 
COc1ccc(-c2ccccc2CN)cc1 | 7.94 µM (active) | 
Cc1sc2cc(C(=O)N(C)C)[nH]c2c1CN1CCCCC1 | inactive | 
CN(CC1CCOC1)C(=O)c1ccc(F)cc1F (stereo unspecified) |  | inactive [at 5.79 µM]
O=C(NCc1ccc2c(c1)OCO2)c1noc(-c2ccc(F)cc2)n1 | inactive | 
CCc1ccc(CNCc2c(C(=O)O)n(Cc3ccc(F)cc3Cl)c3cc(OC)ccc23)cc1 | inactive | 
COc1ccc(CNC(=O)N2CCCCC2c2noc(COCC3CC3)n2)cc1 (stereo unspecified) | inactive | 

Compound | Potency | outcome
C#CCOc1ccc(C2CC(=O)Nc3c2c(C)nn3-c2nc(C)cc(C)n2)cc1 (stereo unspecified) | inactive | 
Cc1ccc(-n2c(C3CCN(C(=O)c4ccccc4C(F)(F)F)CC3)n[nH]c2=O)cc1 | inactive | 
COCC1CN(C(C)=O)CC12CCN(Cc1ccccc1OC)CC2 (stereo unspecified) | inactive | 
Cc1ccc(C(=O)N2CCC(CCC(=O)NC3CCCCC3)CC2)cc1 | inactive | 
FC(F)(F)CN1C2CCC1CN(c1cncc(Cl)n1)C2 | inactive | 
Cc1oc(-c2cccc(Oc3ccccc3)c2)nc1CN1CCOC(CCN)C1 (stereo unspecified) | 7.08 µM (active) | 
O=[S+]([O-])(c1ccccc1)N1CC2(CCCCN2Cc2cccnc2)Cc2ccccc21 (stereo unspecified) | 8.91 µM (active) | 
Cc1ccccc1CNC(=O)C1CCCN(C(=O)c2ccccc2)CCC(=O)NCC1 (stereo unspecified) | inactive | 
Cc1cccc(C)c1CN1CCC2(CC1)Cc1ccccc1CNC2=O | inactive | 
Cc1ccc(C)c(C(=O)NC2CCN(c3cnn(CC4CC4)c(=O)c3)CC2)c1 | inactive | 
Cc1ccc(CNC(=O)C2(c3ccc(NS(C)(=O)=O)cc3)CCCCC2)cc1 | inactive | 
CCn1ncc(N2CCC(NC(=O)c3ccccc3OC)CC2)cc1=O | inactive | 
O=C1CC(NCc2ccoc2)CN1CCc1cccc(Cl)c1 (stereo unspecified) | 10 µM (active) | 
O=C(c1ccc(F)cc1)N1CCCC(c2nn(-c3cccc(Cl)c3)c(=O)[nH]2)C1 (stereo unspecified) | inactive | 
Cc1ccccc1C(=O)NCc1cccnc1Oc1cccc(C(F)(F)F)c1 | inactive | 
CCC1Oc2ccc(NC(=O)c3cccs3)cc2CN(Cc2ccc(F)cc2)C1=O (stereo unspecified) | inactive | 
COc1ccc(N2C(=O)CSC23CCN(C(=O)c2ccc(C)cc2)CC3)cc1 | inactive | 
CCCCCC(=O)Nc1nc2c(s1)C[C@@H]1[C@](C)(CO)[C@H](O)CC[C@@]1(C)[C@@H]2CC(=O)N1CCC(C(N)=O)CC1 | inactive | 
COc1ccc(Nc2cc3c(nc2-c2ccccc2)nc(C(=O)NCCN(C)C)n3C)cn1 | inactive | 
Cc1n[nH]c(C)c1CCC(=O)N[C@@H]1CN(S(C)(=O)=O)C[C@H]1CN(C)C | inactive | 
CN1CC(=O)N(c2ccccc2F)Cc2c(NCCc3ccc(F)cc3)ncnc21 | inactive | 
COCCNC(=O)c1nc(-c2cc(Cl)cc(Cl)c2)c2ccccn12 | inactive | 
COc1ccccc1CN1CCC(CNC(=O)c2cnn(-c3cccc(Cl)c3)c2C2CCN(C(=O)OC(C)(C)C)CC2)CC1 | 1.41 µM (active) | 
COc1ccccc1NC(=O)C1c2ccccc2C(=O)N(CC(C)C)C12CCCC2 (stereo unspecified) | 3.55 µM (active) | 

Compound | Potency | outcome
CCOc1ccccc1CNC(=O)C1CCCN(S(=O)(=O)c2ccc3c(ccn3C)c2)C1 (stereo unspecified) | inactive | 
CCOc1ccccc1NC(=O)C1=C(C)Nc2ncnn2C1c1ccc(NC(C)=O)cc1 (stereo unspecified) | inactive | 
CC(=O)NCCc1ncc(C)n1C1CCCCC1 | inactive | 
COc1ccc(NC(=O)CSc2nccn2C2CCCC2)cc1OC | inactive | 
Cc1ccc(F)cc1NC(=O)CCSc1nc(-c2ccco2)cc(C(F)(F)F)n1 | 0.794 µM (active) | 
O=C(NCCC1CCN(C(=O)Nc2cc(F)ccc2F)CC1)c1cc(F)ccc1F | inactive | 
Cc1ccc(C2CCN(C(=O)c3cnn(-c4ccccc4Cl)c3C3CCN(C(=O)OC(C)(C)C)CC3)C2)cc1 (stereo unspecified) | 3.98 µM (active) | 
CCN1c2cc(C(=O)NCc3cccc(F)c3)ccc2C(=O)N2CCCCCC21 (stereo unspecified) | 3.55 µM (active) | 
Cc1ccc(CN2C[C@H]3CN(C(=O)c4ccc5c(c4)OCO5)CCN3C2=O)cc1 | inactive | 
CCOC(=O)c1ccc(NC(=O)CCS(=O)(=O)c2ccc(C)cc2)cc1 | inactive | 
COc1cc(C)ccc1OCCSc1nc2ccc(NC(=O)c3ccc(C)cc3)cc2s1 | inactive | 
CC(=O)c1ccc(NC(=O)C2CCN(S(=O)(=O)c3c(C)noc3/C=C/c3ccc(C)cc3)CC2)cc1 | inactive | 
CC(C)(C)CC(=O)Nc1ccc2c(N3CCOCC3)ncnc2c1 | inactive | 
COc1ccc(CN2CCC3(CC2)Cc2ccccc2CNC3=O)cn1 | inactive | 
COc1ccc(CNC(=O)NCC(=O)N2CCCCCCNC(=O)CC2c2ccccc2)cc1 (stereo unspecified) | 8.91 µM (active) | 
Cc1cccc(C)c1-c1nc(C(=O)N2CCN(c3ncccn3)CC2)n2ccccc12 | inactive and 12.6 µM (active) | 
CCc1cc(N2CCN(CC3(O)CCCNC3)CC2)ncn1 (stereo unspecified) | inactive | 
O=C(Nc1cccc(Cl)c1)[C@@H]1C[C@@H](c2ccc(F)cc2)N([S+](=O)([O-])c2cccnc2)C1 | inactive | 
O=C([C@@H]1C[C@H](Oc2ccccc2)CN1C(=O)NC1CCCCC1)N1CCCC1 | inactive | 
Cc1ccc(-c2noc([C@@H]3CCCN3C(=O)c3cc(Cl)ccc3F)n2)cc1 | inactive | 
Cc1nc(N2CCC(NC(=O)c3cnccn3)CC2)cc(C(F)(F)F)n1 | inactive | 
Cc1nc(N2CCC(NCCNc3ccncc3C)CC2)c2ccsc2n1 | 10 µM (active) | 
O=C(N[C@@H]1CCC[C@@H]1C(=O)N1CCN(c2ccccc2F)CC1)c1ccncc1 | inactive | 
O=C(NCc1ccc(F)cc1)N1CCC(n2cnnc2C2CC2)C1 (stereo unspecified) | inactive | 

Compound | Potency | outcome
CCOc1cc(C2C(C(=O)Nc3ccc(OC)cc3)=C(C)Nc3nc(SC)nn32)ccc1O (stereo unspecified) | inactive | 
COc1cc(NC(=O)NCC2CCN(Cc3ccc(C)cc3)CC2)cc(OC)c1OC | inactive | 
Cc1noc2c(N3CC[S+](=O)([O-])CC3)cc(-c3ccc(Cl)cc3)nc12 | inactive | 
COC(=O)[C@@H]1Cc2c([nH]c3ccccc23)[C@H]2C[C@@H](NCCN3CCOCC3)C[C@@H](c3ccccc3F)N21 | inactive | 
CCN1CCN(c2ncc3c(n2)CC(c2ccccc2O)CC3=O)CC1 (stereo unspecified) | 8.91 µM (active) | 
O=C(NCC1(COc2ccc(C(F)(F)F)cn2)C[C@@H](O)[C@@H](O)C1)c1ccc(F)cc1 (stereo partly specified) | inactive | 
COc1cc2c(=O)c(S(=O)(=O)c3ccc(C(C)C)cc3)cn(Cc3ccccc3C)c2cc1OC | 8.91 µM (active) | 
COCC(=O)Nc1ccc([C@H]2OCC(=O)N[C@@H]2CO)cc1 | inactive | 
CCOC(=O)C1CCCN(C(=O)Cc2ccc(N(Cc3cccc(F)c3)C(=O)c3ccco3)cc2)C1 (stereo unspecified) | 3.98 µM (active) | 
CC1=C[C@@H](CN2CCC(O)CC2)[C@H](C(C)C)C[C@H]1Cc1nnc(-c2ccccc2F)o1 | 8.91 µM (active) | 
CC(=O)N1CC2(CCN(C(=O)CCC(=O)O)CC2)Cc2ccccc21 | inactive | 
CS(=O)(=O)N1CCC(F)(c2nc(-c3ccccc3)no2)CC1 | inactive | 
CSc1nccc(N2CCC(c3nccn3Cc3cccnc3)CC2)n1 | inactive | 
O=C1NC(=NC2CCCC2)C2(CCCN(Cc3ccsc3)C2)N1c1cc(F)cc(F)c1 (stereo unspecified) | 5.01 µM (active) | 
CC(C)c1noc(-c2cn(C3CCN(C(=O)c4cccc(C#N)c4)CC3)nn2)n1 | inactive | 
CNC(=O)[C@@H]1CN(C(=O)C2CC=CCC2)C[C@H]1c1nc(C)no1 (stereo partly specified) | inactive | 
CC(C)c1ccc(CNC(=O)c2noc(-c3ccc[nH]c3=O)n2)cc1 | inactive | 
CS(=O)(=O)Cc1ccc(-c2cccc(OCc3ccccc3F)c2)nc1 | inactive | 
COc1ccccc1-c1ccc(C(=O)O)cc1 | inactive | 
CCc1cc(=O)n(CC(=O)Nc2ccc(OC)c(OC)c2)c(N2CCOCC2)n1 | inactive | 
Cc1cc(C)cc(NC(=O)Cn2nc3n(c2=O)CCCC3)c1 | inactive | 
COCCN1CC[C@H]2CN(C(=O)Cc3ccc(OC)cc3)CC[C@H]2CC1=O | inactive | 
O=C(NCc1ccc(F)cc1)c1nc(-c2ccccc2)c2ccccn12 | 11.2 µM (active) | 
Cc1oc(-c2cccs2)nc1CN1CCOC(Cc2ccccc2)C1 (stereo unspecified) | inactive | 
